Compound activity: PubChem, several laboratories
Only some compounds are listed: those with a hit (about 2.1% of all), similar ones and a draw of the others.
CHT block: inhibits the human high affinity choline transporter; CHT-expressing cells, membrane potential dye, choline response; hits give low values; B-score at 10 µM; 310,000 tested, 0.86% active;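 active = B-score over 3 SD under the library average, and starting fluorescence ratio not unusually high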;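 also: choline stimulus applied at its EC90 after an EC20 pre-addition; B-score computed on integrated fluorescence ratio after choline addition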
EP2 mod: modulators of human EP2 prostaglandin E2 receptor | EP2-expressing cells, cAMP HTRF FRET, PGE2 co-stimulation | induction, % at 25 µM | 260,000 tested, 0.83% active;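 active = compounds whose cAMP rise, as percent of the full-agonist control response, exceeds 60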;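 also: rat C6 glioma line stably carrying human EP2 under a CMV promoter; the protocol text gives 20 µM as final concentration; 100% = response of wells given 1 µM PGE2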
Target sequence (P43116 whole entry, looked up): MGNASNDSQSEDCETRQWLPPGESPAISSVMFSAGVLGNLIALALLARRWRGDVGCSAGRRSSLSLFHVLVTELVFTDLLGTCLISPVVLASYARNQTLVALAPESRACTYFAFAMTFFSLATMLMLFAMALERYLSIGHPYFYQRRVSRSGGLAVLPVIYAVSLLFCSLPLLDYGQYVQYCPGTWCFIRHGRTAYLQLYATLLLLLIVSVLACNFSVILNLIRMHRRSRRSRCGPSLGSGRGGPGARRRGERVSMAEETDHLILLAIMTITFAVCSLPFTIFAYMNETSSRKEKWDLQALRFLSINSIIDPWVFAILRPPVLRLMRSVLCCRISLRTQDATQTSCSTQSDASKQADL
PGE2 EP2 inh: EP2 receptor (human) inhibition; C6 glioma cells expressing human EP2, cAMP TR-FRET; cells stimulated with saturating PGE2; inhibition, % at 25 µM; P43116; AID 1422; 260,000 tested, 0.52% active;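 active = percent inhibition above 40 after rounding to a whole number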;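 also: rat C6 glioma host cells with rolipram phosphodiesterase inhibitor present; the protocol text gives 20 µM as final concentration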
CHT allo act: allosteric activators of human choline transporter CHT; B-score at 10 µM; Q9GZV3; 310,000 tested, 0.49% active; CHT-expressing cells, membrane potential dye, choline EC20; hits give high values; LV-AA mutant CHT in HEK293 cells;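 active = initial fluorescence not abnormally high and integrated response B-score, plate-corrected, over 3 SD above library mean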
CHT block conf: confirmation of human choline transporter CHT inhibitors; 2,400 tested, 70% active; AID 493221; shares compounds with CHT block; CHT-expressing cells, choline membrane potential dye; LV-to-AA substituted CHT, HEK293 cells; CHT activity remaining % of control (hits give low values), % at 10 µM;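 active = choline transporter activity left, mean of duplicates at 10 µM, below buffer-only control mean minus 3 SD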;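 also: depolarization triggered by choline at its EC90 following an EC20 pre-addition; 0% = hemicholinium-3 full block and 100% = buffer-only control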
HEK293 MPD ctr: activity in parental HEK293 cells lacking CHT. shares compounds with CHT block. membrane potential dye, choline response; active = decrease or increase beyond buffer ±3SD. membrane potential ratio readout (active if shifted either direction beyond buffer ±3SD; no single direction) at 10 µM. 2,400 tested, 4% active;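 also: parental cells lack the transporter so any hit is non-specific; ratio is peak minus trough fluorescence over baseline after EC90 choline challenge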
* marks the source's active call; other numbers are inactive results; i = inactive; x = not tested or not shown.

SMILES	CHT block	EP2 mod	PGE2 EP2 inh	CHT allo act	CHT block conf	HEK293 MPD ctr
O=C1CCC([N+](=O)[O-])C(c2ccc3c(c2)OCO3)N1 (stereo unspecified)	-12*	-1	0	i	i	i
O=c1oc2ccccc2c(Cl)c1CN1CCCCC1	-6.9*	-59	7	i	31%*	i
CN1CCN(c2ccc(NC(=O)c3ccc(Cl)cc3Cl)cc2)CC1	-6.4*	x	x	i	41%*	i
COc1ccc2c(c1)C(c1ccncc1)=NNC(c1ccccc1)=N2	x	-48	10	x	x	x
Cc1cc(C)c(C(=O)Nc2ccc(S(=O)(=O)Nc3ccccn3)cc2)c(C)c1	-14*	-6	14	i	5.0%*	i
CC(=O)OC(C(=O)NC1CCCCC1)c1ccc(Cl)c(Cl)c1 (stereo unspecified)	-11*	-12	7	i	i	i
O=C(Nc1ccc(F)cc1)N1CCN(CCc2ccccc2)CC1	-5.4*	9	7	i	69%*	i
COc1ccc(N2CCN(C(=O)NC3CC(=O)N(c4ccc(OC)cc4)C3)CC2)cc1 (stereo unspecified)	i	-51	6	i	x	x
COc1cccc(CCNC(=O)Cn2nc(C)n3c(cc4sc(C)cc43)c2=O)c1	x	20	x	x	x	x
CC(C)C(=O)Nc1ccc(NC(=O)Cc2ccccc2)cn1	x	-3	13	x	x	x
O=C(Nc1ccc(F)cc1)Nc1ccccc1NS(=O)(=O)c1cccs1	-5.3*	-16	6	i	i	i
Nc1cc(=O)[nH]c2nnc(SCc3ccc(Cl)cc3)n12	x	-5	10	x	x	x
O=C(NCc1ccccc1)c1cccc(S(=O)(=O)NCc2ccccc2)c1	i	-34	14	i	x	x
O=C(c1ccc(Br)cc1)c1cc([N+](=O)[O-])ccc1N1CCOCC1	i	3	6	i	x	x
CC(NC(=O)NC1CCCCC1)c1ccc2c(c1)OCO2 (stereo unspecified)	-6.7*	-25	4	i	66%*	i
CCN(CC)CCCN(C(=O)c1ccc(OC)cc1)c1nc(-c2ccc(OC)cc2)cs1	-5.4*	x	x	i	44%*	i
CCOC(=O)N1CCN(C(=O)C2CCCN(c3ncnc4c3nc3n4CCCCC3)C2)CC1 (stereo unspecified)	-9.3*	x	x	i	11%*	i
CN1CCCC1CCNc1ccc2oc3ccccc3c(=O)c2c1 (stereo unspecified)	i	x	x	i	x	x
CCCCn1c(CN2CCN(c3ccccc3)CC2)nc2c1c(=O)n(C)c(=O)n2C	-9.6*	-1	13	i	-42%*	i
CCc1ccc2[nH]c(=O)c(CN(Cc3cccs3)S(=O)(=O)c3ccc4c(c3)OCCO4)cc2c1	x	-96	26	x	x	x
CCCNC(=O)[C@H]1C[C@@H](c2ccc(OC)c(OC)c2)NS(=O)(=O)N1C	x	-2	x	x	x	x
CCOc1cc(/C=C2/C(=O)ON=C2C)ccc1O	i	x	x	i	x	x
CCOC(=O)c1ccc(NC(=O)c2ccc(C)c(S(=O)(=O)N3CCOCC3)c2)cc1	-5.5*	-30	6	i	68%*	i
COc1ccc2[nH]c(=O)c(CN(Cc3cccs3)C(=S)Nc3ccccc3)cc2c1	-5.3*	-25	33	i	i	i
CC(=O)Nc1cc(NC(C)=O)cc(C(=O)OC(C)C(=O)Nc2ccc(S(=O)(=O)N3CCCC3)cc2)c1 (stereo unspecified)	-5*	x	x	i	45%*	i
SMILES	CHT block	EP2 mod	PGE2 EP2 inh	CHT allo act	CHT block conf	HEK293 MPD ctr
COc1ccc(-c2cn(Cc3ccc(C(N)=O)cc3)c(CCN)n2)cc1	-8.1*	x	x	i	i	i
O=C(NN1C(=O)/C(=C/c2cccs2)SC1=S)c1ccncc1	-10*	-8	17	i	7.4%*	i
O=C(Nc1ccc(Br)cc1)Nn1cnnc1	i	x	x	i	x	x
CCN(CC)CCCNC(=O)c1cn(CC)c2ccc(S(=O)(=O)N3CCc4ccccc4C3)cc2c1=O	-12*	-6	8	i	15%*	i
Cn1c(CN)nc2ccccc21	x	5	9	x	x	x
Cn1c(=O)n(C)c2cc([N+](=O)[O-])c(N3CCN(C(=O)c4cccc(Cl)c4)CC3)cc21	i	-3	11	i	x	x
